PTK2B oligo ant: Pyk2 (human) oligomerization antagonism | Q14289 | Q293 cells, Pyk2 FERM NanoBiT luminescence; hits give low values | z-score (the deposit names both 25 µM and 10 µM) | 99,000 tested, 0.83% active | AID 1347419;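 active = Z-score of -3 or lower, scaled per plate to the spread of control and sample wells; inactive = z-score above -3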;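 also: negative z-score means lost luminescence so less FERM oligomerization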
CYP2C9 act: increases human cytochrome P450 2C9 activity. P11712. recombinant CYP2C9, luciferin-H conversion, luminescence; hits give high values; factor 1 = untreated enzyme, 0 = blocked. activation factor at 5 µM. 96,000 tested, 1.4% active. AID 1024;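 active = activation factor of 2 or more for CYP2C9 at a 5 µM dose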;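 also: 0 = sulfaphenazole-blocked wells and 1 = vehicle-only wells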
CYP2C19 inhib: inhibitors of human CYP2C19. CYP2C19 Supersomes, luciferin-H EGE luminescence, 30 min. inhibition, % at 5 µM. 96,000 tested, 21% active;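 active = CYP2C19 inhibition above a set limit at 5 µM in the primary screen, cut at about 50% in these data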;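 also: plate controls were negative control wells for no effect and 2.5 mM tranylcypromine positive control for full effect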
Target sequence (P33261 whole entry, looked up): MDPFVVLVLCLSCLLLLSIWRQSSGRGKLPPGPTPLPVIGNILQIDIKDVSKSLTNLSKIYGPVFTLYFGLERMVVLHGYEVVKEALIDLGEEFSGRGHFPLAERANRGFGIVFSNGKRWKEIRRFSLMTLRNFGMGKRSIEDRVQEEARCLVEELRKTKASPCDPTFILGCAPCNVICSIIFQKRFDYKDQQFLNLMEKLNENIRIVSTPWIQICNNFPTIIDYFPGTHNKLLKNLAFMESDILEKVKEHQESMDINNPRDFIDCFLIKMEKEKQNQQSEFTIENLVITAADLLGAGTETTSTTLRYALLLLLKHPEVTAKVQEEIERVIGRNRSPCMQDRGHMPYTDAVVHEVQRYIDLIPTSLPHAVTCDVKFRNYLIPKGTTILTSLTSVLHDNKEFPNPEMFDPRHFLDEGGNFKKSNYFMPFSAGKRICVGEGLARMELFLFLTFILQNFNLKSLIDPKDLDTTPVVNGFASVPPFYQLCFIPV
CYP2C19 activ: increases human CYP2C19 enzyme activity; 96,000 tested, under 10 active; P33261; activation factor at 5 µM; recombinant CYP2C19, luciferin-H EGE luminescence; hits give high values; 0 = fully inhibited enzyme, 1 = untreated enzyme; AID 1025;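 active = activation factor of at least 2 at 5 µM in the primary screen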;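 also: 0 = wells with 2.5 mM tranylcypromine and 1 = vehicle-only wells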
CYP2C9 inh: blocks human cytochrome P450 2C9 | CYP2C9 Supersomes, luciferin-H conversion, luminescence | inhibition, % at 5 µM | 96,000 tested, 20% active | P11712 | AID 777;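 active = blocking of liver enzyme CYP2C9 beyond about 50% at 5 µM, limit read from the data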
Starred values were filed as active, the others as inactive; x = no result given. An excerpt weighted towards active compounds, which were near 28% of everything screened.

SMILES	PTK2B oligo ant	CYP2C9 act	CYP2C19 inhib	CYP2C19 activ	CYP2C9 inh
CCOC(=O)c1cc2ccccc2n1CCN(CC)CC	0.47	1.2	35	0.7	-24
Cc1noc(C)c1CSCC(=O)N1CCN(c2ccc([N+](=O)[O-])cc2)CC1	0.76	0.9	-4	1	10
CCCS(=O)(=O)N1CCCC(C(=O)NCCc2ccc(Cl)cc2)C1 (stereo not drawn)	1.8	0.4	28	0.7	56*
O=c1[nH]n(Cc2ccccc2)c(=O)c2ccccc12	0.18	0.6	72*	0.3	41
COCCN1Cc2cccc(C(=O)N3CCN(c4cc(C)ccc4C)CC3)c2C1=O	x	0.3	75*	0.3	71*
CCCCN(CCCC)S(=O)(=O)c1ccc(C(=O)Nc2nnc(CSC)o2)cc1	-1.8	0.9	-11	1.1	5
Cc1ccc(-c2nn3c(-c4ccco4)nnc3c3ccccc23)cc1S(=O)(=O)NCC1CCCO1 (stereo not drawn)	-1.1	0.5	42	0.6	45
Cc1ccc(S(=O)(=O)N2CCC(C(=O)N3CCC(C(=O)NCc4cccnc4)CC3)CC2)cc1	1.6	1.1	-9	1.1	-8
CCS(=O)c1ccccc1C(=O)O (stereo not drawn)	0.13	0.9	7	0.9	5
CCCCOC(=O)C1=C(C)Nc2ncnn2C1c1cc(OC)ccc1OC (stereo not drawn)	-1.7	0.4	24	0.8	58*
O=C(Nc1ccc(Cl)cc1)c1cc2nc(-c3ccco3)cc(C(F)(F)F)n2n1	-0.3	0.3	17	0.8	71*
CC(=O)Nc1cccc(NC(=O)c2oc3ccccc3c2C)c1	x	1.6	53*	0.5	-58
O=C(O)C1CCCN(S(=O)(=O)c2cccs2)C1 (stereo not drawn)	0.12	x	x	x	x
CC(=O)Nc1ccc(NC(=O)COC(=O)Cc2cccs2)cc1	0.07	0.9	11	0.9	10
CC(=O)NC(=O)COC(=O)/C=C/c1c(C)nn(Cc2c(Cl)cccc2Cl)c1Cl	0.39	0.6	18	0.8	41
O=C(Cc1cccs1)N1CCCC(c2nc3c(nnn3Cc3ccc(F)cc3)c(=O)[nH]2)C1 (stereo not drawn)	-0.48	0.4	19	0.8	57*
C=CCNC(=O)c1onc(CSc2ccc(C(C)C)cc2)c1C(=O)O	x	0.1	21	0.8	87*
CCCCCCCCS(=O)c1sc2nc(C)cc(C)c2c1N (stereo not drawn)	-0.1	0.2	88*	0.1	79*
c1cnc2c(OCc3nc4ccccc4[nH]3)cccc2c1	-0.2	0.9	95*	0.1	12
O=C(COc1ccc(Cl)cc1Cl)NC(=S)N1CCCc2ccccc21	0.42	0.4	60*	0.4	62*
CSCC[C@H](NC(=O)OC(C)(C)C)c1nnc(SCC=C(C)C)o1	-0.21	0.4	51*	0.5	57*
CCN(CC)S(=O)(=O)c1ccc(NC2c3ccccc3C(=O)N2Cc2ccco2)cc1 (stereo not drawn)	x	0.1	41	0.6	92*
CCOC(=O)c1c(C)[nH]c(C)c1C(=O)COC(=O)c1ccc(S(=O)(=O)N(CC)CC)cc1	-1.5	0	84*	0.2	97*
NC(=O)CSc1nnc(CNc2cccc(Cl)c2)n1CCc1ccccc1	0.53	0.9	20	0.8	8
Cc1ccc(C(=O)OCC(=O)Nc2ncc(C(F)(F)F)cc2Cl)cc1NC(=O)c1ccco1	0.74	0.7	34	0.7	32
SMILES	PTK2B oligo ant	CYP2C9 act	CYP2C19 inhib	CYP2C19 activ	CYP2C9 inh
Cc1cccc(-n2cnc(C(=O)N/N=C/c3ccccc3)c2)n1	0.15	0.9	-3	1	9
CC(C)CCNC(=O)NC(=O)CSc1nnc(-c2ccccc2F)n1N	1.4	0.5	44	0.6	54*
Cc1nc2ccc(NC(=O)c3ccc(Cl)c(NC(=O)c4cccs4)c3)cc2s1	-0.56	0.5	14	0.9	54*
Cc1cc(NC(=O)COc2ccccc2)n(-c2ccccc2)n1	0.62	0.8	30	0.7	15
COc1ccc(-c2cc(C(F)(F)F)nc(SCC(=O)N3CCOCC3)n2)cc1OC	-0.33	0.2	37	0.6	84*
NC(=O)Cn1c(S(=O)(=O)Cc2ccccc2)nc2ccccc21	0.01	x	x	x	x
CCN(Cc1ccccc1)Cc1cccc([N+](=O)[O-])c1	0.7	0.7	47	0.5	32
O=C(NCCCN1CCCC1=O)c1cc(=O)c2ccccc2o1	0.84	1	5	1	-1
CCc1cc2c(NCC3CCCO3)nc(C)nc2s1 (stereo not drawn)	-0.05	x	x	x	x
COc1ccc(-c2nnc3n2N=C(c2cccc(Br)c2)CS3)cc1OC	x	0.6	36	0.6	44
CN1C(=O)CC(C(=O)Nc2ccc(F)cc2)SC1=Nc1ccc2c(c1)OCO2 (stereo not drawn)	0.65	0	58*	0.4	99*

Screens deposited in PubChem BioAssay by Sanford-Burnham Center for Chemical Genomics.
